# Test results published in PubChem BioAssay (NCATS).
# Records with an inconclusive call do not appear. A number with no mark means an inactive call. Activity calls are given as the source filed them. The call rests on the fitted dose curve; in most records, active means well fitted inhibition curve with a large enough effect; inconclusive means small, poorly fitted or top-dose-only effect; inactive means flat fitted curve, though single readings scatter.
# Columns and labels:
# HEK293 = test: Cytotoxic Profiling of Annotated Libraries Using Quantitative High-Throughput Screening (AID 1296008); conditions: Five cell lines viability, CellTiter-Glo ATP luminescence, 48-72 h; max response: stronger effect = lower value; further: potency means the concentration at half of the fitted maximal effect
# How it was run: (§1)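 Cytotoxicity was measured as CellTiter-Glo ATP luminescence, read after 10 min at room temperature. Compound treatment of the cells lasted 48 or 72 hr at 37 degrees Celsius in a qHTS format.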
# HaCat [1] = test: as above; conditions: Five cell lines viability, CellTiter-Glo ATP luminescence, 48-72 h; max response: stronger effect = lower value
# How it was run: as §1
# KB-3-1 = test: as above; conditions: Five cell lines viability, CellTiter-Glo ATP luminescence, 48-72 h; max response: stronger effect = lower value
# How it was run: as §1
# NIH3T3 = test: as above; conditions: Five cell lines viability, CellTiter-Glo ATP luminescence, 48-72 h; max response: stronger effect = lower value
# How it was run: as §1
# HACAT [2] = test: qHTS assay to identify novel small-molecules to repurpose for Merkel cell carcinoma treatment (AID 1296009); conditions: MCC and control cell lines, CellTiter-Glo viability, 72 h; series mostly up to 44.8 µM
# How it was run: (§2)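 Cell viability, measured as CellTiter-Glo luminescence, was normalized between DMSO and no-cell wells. The cells had been exposed to 8- or 11-point compound dilutions for 72 hr at 37 degree celsius.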
# HEK293T = test: as above; conditions: MCC and control cell lines, CellTiter-Glo viability, 72 h; at 44.8 µM (top of the series) unless noted
# How it was run: as §2
# MCC-26 = test: as above; conditions: MCC and control cell lines, CellTiter-Glo viability, 72 h; series mostly up to 46 µM
# How it was run: as §2
# Further: nearly all actives have a fitted effect of over 60% in size.
# On the % scale 0 is the no-effect control and ±100 the full control effect.
smiles,measurement,setting,value
COC(=O)C1=CO[C@@H](O[C@@H]2O[C@H](CO)[C@@H](O)[C@H](O)[C@H]2O)[C@H]2[C@@H]1C=C[C@@]21C=C([C@H](C)O)C(=O)O1,max response,HEK293,-5.88%
same,outcome,HaCat [1],inactive
same,outcome,KB-3-1,inactive
same,max response,NIH3T3,3.5%
same,Potency,HACAT [2],inactive
CC(C)c1cc(C(=O)N2CC[C@H](NC(=O)C3CC3)C2)n[nH]1,max response,HEK293,-6.43%
same,outcome,HaCat [1],inactive
same,max response,KB-3-1,-1.18%
same,max response,NIH3T3,-25.5%
same,Potency,HACAT [2],inactive
CC1(C)CCCC2(C)C1CC(=O)C13CC(CCC12)C(O)(CO)C3 (stereo unspecified),max response,HEK293,0.204%
same,outcome,HaCat [1],inactive
same,max response,KB-3-1,8.26%
same,max response,NIH3T3,2.51%
same,Potency,HACAT [2],inactive
CS(=O)(=O)c1ccc(-c2nnc(/C=C/c3nnc(-c4ccc(C#N)cc4)o3)n2-c2ccccc2Cl)nc1,Potency,HEK293,11.6 µM (active)
same,outcome,HaCat [1],inactive
same,max response,KB-3-1,2.94%
same,max response,NIH3T3,-6.1%
same,Potency,HACAT [2],inactive
CC(C)c1ccc(CO)cc1O[C@@H]1O[C@H](CO)[C@@H](O)[C@H](O)[C@H]1O,outcome,HEK293,inactive
same,max response,HaCat [1],1.11%
same,outcome,KB-3-1,inactive
same,outcome,NIH3T3,inactive
same,outcome,HEK293T,inactive
CCC(C)/C=C(C)/C=C/c1cc2c(cn1)C(=O)C(C)(OC(C)=O)C(O)=C2Cl (stereo unspecified),max response,HEK293,-0.415%
same,outcome,HaCat [1],inactive
same,outcome,KB-3-1,inactive
same,outcome,NIH3T3,inactive
same,Potency,HACAT [2],inactive
CC(C)=C/C=C\[C@H](C)[C@H]1CC[C@]2(C)C[C@@H]3C(C)=CC(=O)C3/C(CO)=C\C[C@@H]12 (stereo partly specified),max response,HEK293,-20.2%
same,outcome,HaCat [1],inactive
same,outcome,KB-3-1,inactive
same,max response,NIH3T3,3.13%
same,Potency,HACAT [2],inactive
C/C(=C\CCC(C)CCO)C(=O)OC1(C)CCC2C(C(=O)O)=COC(OC3OC(CO)C(O)C(O)C3O)C21 (stereo unspecified),outcome,HEK293,inactive
same,max response,HaCat [1],-20.6%
same,outcome,KB-3-1,inactive
same,outcome,NIH3T3,inactive; activator
same,outcome,HEK293T,inactive [at 17.4 µM]
C[C@H](CCC(=O)O)[C@H]1CC[C@H]2[C@@H]3C[C@H](O)[C@@H]4C[C@H](O)CC[C@]4(C)[C@H]3CC[C@]12C,max response,HEK293,0.0594%
same,outcome,HaCat [1],inactive
same,outcome,KB-3-1,inactive
same,outcome,NIH3T3,inactive
same,Potency,HACAT [2],inactive
COc1c2cc(c(O)c1OC)-c1cc(ccc1O)CCC(O)CCCC2 (stereo unspecified),max response,HEK293,1.1%
same,outcome,HaCat [1],inactive
same,outcome,KB-3-1,inactive
same,max response,NIH3T3,-1.69%
same,Potency,HACAT [2],inactive
O=C(O)[C@H](Cc1ccc(Nc2nccc3ccncc23)cc1)NC1=C(Br)C(=O)C12CCCCC2,max response,HEK293,-11.7%
same,outcome,HaCat [1],inactive
same,outcome,KB-3-1,inactive
same,Potency,HACAT [2],inactive
CNC(C)C(=O)NC(C(=O)N1CCCC1c1nc(C(=O)c2ccc(F)cc2)cs1)C1CCCCC1 (stereo unspecified),Potency,HEK293,14.6 µM (active)
same,outcome,HaCat [1],inactive; activator
same,max response,KB-3-1,-9.35%
same,outcome,NIH3T3,inactive
same,Potency,HACAT [2],inactive
O=C(c1cccc(Cl)c1F)N1CCN(Cc2cccc(Nc3nccs3)n2)CC1,Potency,HEK293,1.03 µM (active)
same,Potency,KB-3-1,1.16 µM (active)
C=C1C(=O)O[C@@H]2[C@H]1CCC(C)=C1CCC(=O)O[C@]12C,Potency,HEK293,14.6 µM (active)
same,max response,KB-3-1,-23.5%
CCS(=O)(=O)N1CCN(c2ccc(Nc3ncc(C(N)=O)c(NC4CC4)n3)cc2)CC1,Potency,HEK293,7.31 µM (active)
same,Potency,KB-3-1,5.17 µM (active)
CC(=O)NC[C@H]1CN(c2ccc(N3CCN(C(=O)CO)CC3)c(F)c2)C(=O)O1,Potency,HEK293,13 µM (active)
same,max response,KB-3-1,-17.1%
Cc1ccccc1-n1c([C@H](C)Nc2nc(N)nc3nc[nH]c23)nc2cccc(C)c2c1=O,Potency,HEK293,16.4 µM (active)
same,max response,KB-3-1,-12.5%
C/C=C/c1ccc(O[C@@H]2O[C@H](CO)[C@@H](O)[C@H](O)[C@H]2O)c(OC)c1,Potency,HEK293,11.4 µM (active)
same,max response,KB-3-1,-6.82%
Nc1nc(Nc2ccc(S(N)(=O)=O)cc2)n(C(=S)Nc2c(F)cccc2F)n1,Potency,HEK293,8.2 µM (active)
same,Potency,KB-3-1,1.3 µM (active)
Nc1ccccc1N,Potency,HEK293,17.2 µM (active)
same,max response,HaCat [1],3.79%
same,max response,KB-3-1,-4.37%
same,outcome,MCC-26,inactive
N#Cc1ccc(-c2cnc3[nH]cc(NC(=O)c4cccnc4)c3c2)cc1,Potency,HEK293,8.2 µM (active)
same,max response,KB-3-1,-24.8%
COc1c(Nc2ncc(Cl)c(N[C@H]3[C@@H](C(N)=O)[C@@H]4C=C[C@H]3C4)n2)ccc2c1CC[C@@H](N1CCOCC1)CC2,Potency,HEK293,3.66 µM (active)
same,Potency,KB-3-1,18.4 µM (active)
